From PubChem BioAssay (NCI) come the findings set out here.

This is part of a sample that, as a whole, favours compounds with a hit. Of some 83,000 tested, about 20% had one in any assay.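 Treatment: one concentration, 48 hours, 96-well format. Scoring: percent growth, with anything below 10 considered active.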 Unmarked numbers belong to inactive results. The source made the active and inactive calls.

Some test systems named below: NCI-H23 lung; NCI-H226 lung; NCI-H322M lung; HOP-62 NSCLC; NCI-H460 lung; HOP-92 NSCLC; NCI-H522 lung; A549/ATCC NSCLC; 786-0 renal; COLO 205 colon; DU-145 prostate; K-562 leukemia; MALME-3M melanoma; MDA-MB-231 breast; RXF 393 renal; SF-268 CNS; SF-295 CNS; SF-539 CNS; UACC-257 melanoma; M14 melanoma.
What all share (assay): NCI-60 one-dose screen, 48 h (100 = growth as untreated, 0 = no growth, -100 = all killed)
Settings in all cases: 10 µM

As to `COc1ccc(/C=C2\SC(=S)N(CCCN3CCOCC3)C2=O)c(OC)c1`, the growth was 98.9% in the experiment on NCI-H23 lung; -99.3% (active) with NCI-H226 lung; 111% in the experiment with NCI-H322M lung; 125% in the experiment with HOP-62 NSCLC; 105% with NCI-H460 lung; 87.1% in the experiment with HOP-92 NSCLC. The growth in the experiment on NCI-H522 lung is 79.7%; in the experiment on A549/ATCC NSCLC, 102%; with 786-0 renal, 106%; in the experiment with COLO 205 colon, 108%; in the experiment with DU-145 prostate it was 100%; in the experiment on K-562 leukemia, 83.8%. In addition, the growth in the experiment with MALME-3M melanoma was 118%; in the experiment on MDA-MB-231 breast, 96.9%; in the experiment on RXF 393 renal, 108%; with SF-268 CNS, 104%; with SF-295 CNS, 107%; in the experiment with SF-539 CNS it was 104%. Further, the growth was 102% in the experiment on UACC-257 melanoma and 95.6% in the experiment on M14 melanoma.

`COCCOC(=O)NC(=O)Nc1ccc(C(=O)c2ccc(Cl)cc2)cc1`: the growth in the experiment on NCI-H23 lung is 36.2%; in the experiment on NCI-H226 lung it was 46.2%; in the experiment on NCI-H322M lung it was 57.9%; in the experiment on HOP-62 NSCLC it was 28.5%; in the experiment on NCI-H460 lung, 23.3%; in the experiment on HOP-92 NSCLC, 32.9%. In addition, the growth is 10.7% with NCI-H522 lung; 41.8% with A549/ATCC NSCLC; 47% with 786-0 renal; 13.4% in the experiment on COLO 205 colon; 38.2% with DU-145 prostate; 11.7% in the experiment with K-562 leukemia. In addition, the growth with MALME-3M melanoma was 56.8%; in the experiment with MDA-MB-231 breast it was 49.8%; with RXF 393 renal it was 40%; in the experiment with SF-268 CNS, 55.2%; in the experiment on SF-295 CNS, 21.9%; in the experiment on SF-539 CNS, 15.4%. The growth was 50.8% in the experiment on UACC-257 melanoma and 20.2% with M14 melanoma.

In the case of `COc1cc(CSc2nc3ccc(C)cc3c(=O)n2-c2ccccc2)cc(OC)c1OC`, the growth in the experiment with NCI-H23 lung is 22%; with NCI-H226 lung, 48.3%; with NCI-H322M lung, 47.4%; with HOP-62 NSCLC, 37.8%; in the experiment on NCI-H460 lung it was 20.2%; in the experiment with HOP-92 NSCLC it was 67.9%. The growth in the experiment on NCI-H522 lung was 8.32% (active); in the experiment with A549/ATCC NSCLC, 39.3%; in the experiment on 786-0 renal it was 37.6%; in the experiment with COLO 205 colon, -24.2% (active); in the experiment with DU-145 prostate, 29.8%; in the experiment on K-562 leukemia it was 10.4%. Further, the growth in the experiment on MALME-3M melanoma was 42.5%; in the experiment with MDA-MB-231 breast, 38%; in the experiment with RXF 393 renal it was 14.2%; in the experiment on SF-268 CNS, 47.5%; in the experiment on SF-295 CNS, 32.8%; in the experiment on SF-539 CNS it was 3.56% (active). The growth in the experiment with UACC-257 melanoma was 50.2%; in the experiment on M14 melanoma it was 17.2%.

`CC(C)C(C)C(N)C(=O)O` (stereo not given): the growth was 97.8% with NCI-H23 lung; 102% in the experiment on NCI-H226 lung; 99% with NCI-H322M lung; 89.9% with HOP-62 NSCLC; 109% in the experiment with NCI-H460 lung; 86.8% in the experiment with HOP-92 NSCLC. The growth in the experiment with NCI-H522 lung is 91.2%; in the experiment on A549/ATCC NSCLC it was 104%; with 786-0 renal it was 92.8%; in the experiment on COLO 205 colon, 108%; in the experiment on DU-145 prostate it was 105%; in the experiment with K-562 leukemia, 90.8%. Further, the growth was 95.9% in the experiment with MALME-3M melanoma; 125% in the experiment with MDA-MB-231 breast; 108% in the experiment on RXF 393 renal; 107% in the experiment on SF-268 CNS; 117% in the experiment on SF-295 CNS; 101% with SF-539 CNS. For the same molecule, the growth was 108% in the experiment with UACC-257 melanoma and 94.1% with M14 melanoma.

Regarding `O=C(NC1CCN(Cc2ccccc2)CC1)c1cc(-c2ccncc2)nc2ccc(Cl)cc12`, the growth is 38.3% in the experiment on NCI-H23 lung; 26.9% in the experiment with NCI-H226 lung; 32.5% with NCI-H322M lung; 45.6% in the experiment with HOP-62 NSCLC; 6.31% (active) with NCI-H460 lung; 27.7% in the experiment on HOP-92 NSCLC. Moreover, the growth with NCI-H522 lung is 28.6%; in the experiment on A549/ATCC NSCLC it was 6.48% (active); with 786-0 renal it was 31.1%; with COLO 205 colon, 18.5%; in the experiment on DU-145 prostate, 33.2%; in the experiment on K-562 leukemia, 13.4%. Also, the growth in the experiment with MALME-3M melanoma was 56.9%; in the experiment with MDA-MB-231 breast, 42.3%; with RXF 393 renal, 37.8%; with SF-268 CNS, 24.4%; in the experiment with SF-295 CNS, 14.6%; with SF-539 CNS, 16.4%. In addition, the growth in the experiment with UACC-257 melanoma is -1.44% (active); with M14 melanoma, 16.1%.

As for `Cn1c([N+](=O)[O-])cnc1/C=C1\Oc2ccc(Br)cc2C1=O`, the growth is -9.69% (active) with NCI-H23 lung; -38.1% (active) in the experiment with NCI-H226 lung; -10.5% (active) with NCI-H322M lung; -23.7% (active) in the experiment on HOP-62 NSCLC; -35% (active) in the experiment with NCI-H460 lung; -32% (active) in the experiment with HOP-92 NSCLC. Also, the growth in the experiment with NCI-H522 lung was -49.4% (active); with A549/ATCC NSCLC it was -24.8% (active); in the experiment on 786-0 renal it was -52.9% (active); in the experiment on COLO 205 colon, -42.1% (active); with DU-145 prostate, -57.9% (active); in the experiment with K-562 leukemia, -0.493% (active). The growth in the experiment with MALME-3M melanoma was -53.4% (active); with MDA-MB-231 breast it was -14.8% (active); with RXF 393 renal, -59% (active); with SF-268 CNS, -16.9% (active); with SF-295 CNS, 11.2%; in the experiment with SF-539 CNS it was -59.5% (active). The growth was -38.5% (active) in the experiment on UACC-257 melanoma and -35% (active) in the experiment with M14 melanoma.

Turning to `Cc1ccc(/C(CS(=O)(=O)c2ccc(C)cc2)=N\O)cc1`, the growth was 99.9% in the experiment with NCI-H23 lung; 93.6% with NCI-H226 lung; 104% in the experiment with NCI-H322M lung; 111% in the experiment on HOP-62 NSCLC; 106% in the experiment with NCI-H460 lung; 87.4% in the experiment on HOP-92 NSCLC. In addition, the growth in the experiment on NCI-H522 lung is 97%; with A549/ATCC NSCLC, 94.6%; in the experiment with 786-0 renal, 102%; in the experiment with COLO 205 colon, 118%; in the experiment on DU-145 prostate, 111%; in the experiment with K-562 leukemia it was 105%. The growth with MALME-3M melanoma is 116%; with MDA-MB-231 breast, 103%; with RXF 393 renal, 93.6%; in the experiment with SF-268 CNS, 108%; in the experiment with SF-295 CNS, 90.8%; in the experiment on SF-539 CNS, 97.3%. Also, the growth with UACC-257 melanoma is 97%; with M14 melanoma, 116%.

For `CCc1ccc(Nc2cc(C)nc3nc(C)nn23)cc1`, the growth in the experiment with NCI-H23 lung was 3.75% (active); in the experiment on NCI-H226 lung, 62.1%; with NCI-H322M lung, 61.7%; in the experiment on HOP-62 NSCLC, 26.8%; in the experiment with NCI-H460 lung, -43.3% (active); with HOP-92 NSCLC, -3% (active). Besides, the growth in the experiment with NCI-H522 lung was -14.6% (active); in the experiment with A549/ATCC NSCLC, -17.6% (active); in the experiment with 786-0 renal, 34.8%; in the experiment with COLO 205 colon it was -96.4% (active); in the experiment with DU-145 prostate, 29.5%; in the experiment on K-562 leukemia, -24.3% (active). The growth was -90.2% (active) in the experiment with MALME-3M melanoma; -58.3% (active) with MDA-MB-231 breast; -66.5% (active) with RXF 393 renal; 37.8% in the experiment with SF-268 CNS; 33.1% with SF-295 CNS; 0.337% (active) in the experiment with SF-539 CNS. In addition, the growth in the experiment with UACC-257 melanoma was -84.8% (active); in the experiment with M14 melanoma, -93.6% (active).
